A short description of experiment [1]: qHTS assay to identify small molecule antagonists of the glucocorticoid receptor (GR) signaling pathway - cell viability counter screen (AID 720693). Note: nearly all actives have a fitted effect of over 55% in size. On the technique in general: Quantitative high-throughput screening tests each substance at several concentrations.
A short description of experiment [2]: qHTS assay for identifying genotoxic compounds that show differential cytotoxicity against isogenic chicken DT40 cell lines with known DNA damage response pathways - wild type cell line (AID 743012). Note: nearly all actives have a fitted effect of over 60% in size. The method, boiled down: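 Wild type DT40, 300 cells/well, ~0.5 h settle at 37 C/5% CO2; compounds in DMSO added by pintool; 40 h at 37 C/5% CO2; CellTiter-Glo, 30 min RT; luminescence.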

Experiment [3] in a line: qHTS assay for identifying genotoxic compounds that show differential cytotoxicity against isogenic chicken DT40 cell lines with known DNA damage response pathways - Rev3 mutant cell line (AID 743014). Note: nearly all actives have a fitted effect of over 55% in size.
Experiment [4] is described as follows: qHTS assay for identifying genotoxic compounds that show differential cytotoxicity against isogenic chicken DT40 cell lines with known DNA damage response pathways - Rad54/Ku70 mutant cell line (AID 743015). Note: nearly all actives have a fitted effect of over 60% in size.
A short description of experiment [5]: qHTS assay to identify small molecule antagonists of the androgen receptor (AR) signaling pathway - cell viability counter screen (AID 743033; note: nearly all actives have a fitted effect of over 45% in size).
Experiment [6] in a line: qHTS assay to identify small molecule antagonists of the androgen receptor (AR) signaling pathway using the MDA cell line - cell viability counter screen (AID 743041; note: nearly all actives have a fitted effect of over 45% in size). The gist of the method: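 MDA-kb2 AR-luc cells (MMTV-luciferase, AR/GR responsive) treated with compounds plus R1881 agonist for 16 h at 37C. CellTiter-Fluor added at 15.5 h; fluorescence read after 30 min in the same wells.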

Experiment [7] in a line: qHTS assay to identify small molecule antagonists of the thyroid receptor (TR) signaling pathway (AID 743065). For activity, negative = inhibition: series mostly up to about 70 µM. Note: nearly all actives have a fitted effect of over 55% in size. Note: potency is the fitted concentration of half-maximal effect. The method, boiled down:
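GH3.TRE-Luc rat pituitary cells (two TREs driving luciferase) were dosed with compound, then stimulated with 1 nM T3 (final) for 23.5 h at 37 C. ONE-Glo luminescence was the read-out, with CellTiter-Fluor fluorescence as the cytotoxicity counter-screen.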

Experiment [8] relates to thyroid hormone receptor (rat, GH3 cells). The experiment in a line: qHTS assay to identify small molecule agonists of the thyroid receptor (TR) signaling pathway (AID 743066; calls by dose curve).
The target in experiment [9] is Estrogen receptor (Homo sapiens) (UniProt P03372). The experiment in a line: qHTS assay to identify small molecule antagonists of the estrogen receptor alpha (ER-alpha) signaling pathway (AID 743069; active = well fitted curve in the direction sought with a large enough effect in the signal ratio in the repeat runs, not every such curve was filed as active; the % refers to the signal ratio). The gist of the method:
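HEK293 ER-alpha-UAS-bla GripTite cells, held overnight in 2% charcoal-stripped FBS, 5,000 cells/well, preincubated 4 h, then compound plus 17beta-estradiol for 18 h at 37C. Beta-lactamase read by LiveBLAzer B/G FRET substrate, 2 h at room temperature.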

Experiment [10] can be described thus: qHTS assay to identify small molecule antagonists of the estrogen receptor alpha (ER-alpha) signaling pathway - cell viability counter screen (AID 743074; calls by dose curve;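 note: HEK293 cells carrying ER-alpha-UAS-bla reporter stimulated with 17beta-estradiol; nearly all actives have a fitted effect of over 45% in size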).
Experiment [11] concerns the target Estrogen receptor (Homo sapiens) (UniProt P03372). The experiment can be described thus: qHTS assay to identify small molecule agonists of the estrogen receptor alpha (ER-alpha) signaling pathway (AID 743075; calls by dose curve).
The target is the same in experiment [12]. The experiment in a line: qHTS assay to identify small molecule agonists of the estrogen receptor alpha (ER-alpha) signaling pathway using the BG1 cell line (AID 743079). Note: nearly all actives have a fitted effect of over 20% in size.
The nature of experiment [13]: qHTS assay to identify small molecule antagonists of the estrogen receptor alpha (ER-alpha) signaling pathway using the BG1 cell line (AID 743080; calls by dose curve;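 note: BG1 cells stimulated with 17beta-estradiol alongside compound; series mostly up to about 70 µM; nearly all actives have a fitted effect of over 25% in size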). The method, boiled down: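 BG1-Luc-4E2 cells (endogenous full-length ER-alpha, 4xERE luciferase) hormone-starved 5 days in charcoal-stripped FBS, plated 4,000/well for 24 h, then compound plus 17beta-estradiol for 21.5 h at 37 C; ONE-Glo luminescence read.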

The nature of experiment [14]: qHTS assay to identify small molecule antagonists of the estrogen receptor alpha (ER-alpha) signaling pathway using the BG1 cell line - cell viability counter screen (AID 743081).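 Note: compound given together with 17beta-estradiol as the ER stimulus; series mostly up to about 70 µM; nearly all actives have a fitted effect of over 45% in size.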
The target of experiment [15] is Aromatase (Homo sapiens) (UniProt P11511). The experiment can be described thus: qHTS assay to identify aromatase inhibitors (AID 743083). Note: series mostly up to about 70 µM; nearly all actives have a fitted effect of over 55% in size.
A short description of experiment [16]: qHTS assay to identify small molecule antagonists of the thyroid receptor (TR) signaling pathway - cell viability counter screen (AID 743064). Note: nearly all actives have a fitted effect of over 50% in size. Note: potency is the fitted concentration of half-maximal effect. The method, boiled down:
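Plate GH3.TRE-Luc cells; incubate 4 h at 37 °C; add compound, then T3 to 1 nM final; incubate 23.5 h; add CellTiter-Fluor; incubate 30 min at 37 °C, 5% CO2; read fluorescence.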

Results filed as inconclusive are left out. A number with no mark means an inactive call. Activity calls are given as the source filed them. Unless noted, calls come from the whole dose curve; as a rule, active = well fitted curve in the direction sought with a large enough effect in the repeat runs; inconclusive = weak or mixed curves; inactive = no such curve, though single readings can be large; an effect the other way counts as inactive or inconclusive.
% is set by controls: 0 for no effect and ±100 for the full control effect.

Aromatase (Homo sapiens), sequence (P11511 whole entry, looked up): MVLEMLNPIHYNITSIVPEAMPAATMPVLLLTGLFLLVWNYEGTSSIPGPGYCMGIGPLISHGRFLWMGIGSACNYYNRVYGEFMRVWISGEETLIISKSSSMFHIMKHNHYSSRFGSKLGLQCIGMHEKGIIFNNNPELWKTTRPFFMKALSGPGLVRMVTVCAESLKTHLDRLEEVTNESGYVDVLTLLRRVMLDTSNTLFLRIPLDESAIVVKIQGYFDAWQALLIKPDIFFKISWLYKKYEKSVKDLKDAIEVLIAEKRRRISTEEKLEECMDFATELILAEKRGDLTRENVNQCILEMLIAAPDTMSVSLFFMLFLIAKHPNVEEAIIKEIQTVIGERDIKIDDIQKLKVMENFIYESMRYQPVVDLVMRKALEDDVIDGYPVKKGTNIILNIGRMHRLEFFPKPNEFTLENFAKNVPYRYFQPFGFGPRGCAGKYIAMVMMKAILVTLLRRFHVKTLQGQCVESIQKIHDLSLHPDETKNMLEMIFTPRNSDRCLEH
Estrogen receptor (Homo sapiens), sequence (P03372 whole entry, looked up): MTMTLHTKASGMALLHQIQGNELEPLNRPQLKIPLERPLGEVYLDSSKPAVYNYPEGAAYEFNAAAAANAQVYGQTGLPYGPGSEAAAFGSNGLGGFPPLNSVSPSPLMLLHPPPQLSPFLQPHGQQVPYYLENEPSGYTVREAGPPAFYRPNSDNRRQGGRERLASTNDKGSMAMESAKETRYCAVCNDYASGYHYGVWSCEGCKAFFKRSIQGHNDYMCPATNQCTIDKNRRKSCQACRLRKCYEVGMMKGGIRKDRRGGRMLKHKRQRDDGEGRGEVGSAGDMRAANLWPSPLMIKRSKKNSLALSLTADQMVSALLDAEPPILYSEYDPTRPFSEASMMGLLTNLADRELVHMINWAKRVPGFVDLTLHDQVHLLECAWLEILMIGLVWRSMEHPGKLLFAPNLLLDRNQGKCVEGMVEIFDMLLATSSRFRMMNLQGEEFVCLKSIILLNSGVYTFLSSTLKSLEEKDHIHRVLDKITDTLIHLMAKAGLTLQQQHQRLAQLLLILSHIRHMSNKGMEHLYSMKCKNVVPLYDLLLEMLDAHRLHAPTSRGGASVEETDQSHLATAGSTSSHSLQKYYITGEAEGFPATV

Turning to `CCNC(=O)NCc1cccc(Cl)c1`, the call in experiment [1], in experiment [5], in experiment [8], in [9], in experiment [10] and in experiment [13] was inactive. The outcome in [15] was inactive. Besides, the Potency entry in experiment [2], in experiment [3], in [4], in experiment [6], in [7] and in experiment [11] was “inactive” throughout. The Potency result in experiment [12] and in experiment [14] was “inactive” in each case.
`C=CCCCCCCCC`: the result in experiment [1], in experiment [5], in experiment [8], in [10] and in experiment [15] was inactive. Besides, the Potency entry in experiment [2], in [3], in [4], in [6], in experiment [16] and in experiment [7] was “inactive” each time. Also, the Potency result in experiment [14] is “inactive”.
As to `O=[N+]([O-])c1c(Cl)cc(Cl)cc1Cl`, the compound was classed as inactive in [1], in experiment [5], in [8], in experiment [10] and in [15]. Further, the Potency entry in experiment [2], in [3], in experiment [4], in [6], in experiment [16] and in experiment [7] was “inactive” each time. Moreover, the Potency result in experiment [14] was “inactive”.
Turning to `Cc1c(N)cccc1Cl`, the compound was called inactive in experiment [1], in experiment [5], in experiment [8], in experiment [13] and in [15]. In addition, the Potency entry in experiment [2], in experiment [3], in experiment [4], in experiment [6], in experiment [16] and in experiment [7] was “inactive” throughout. In addition, the Potency entry in experiment [11] and in experiment [14] was “inactive” in each case.
`CC(=O)O[Si](C)(OC(C)=O)OC(C)=O`: the result in experiment [1], in experiment [5], in experiment [8], in experiment [10] and in [15] was inactive. The Potency result in experiment [2], in [3], in experiment [4], in [6], in experiment [16] and in experiment [7] was “inactive” each time. The Potency entry in experiment [14] was “inactive”.
For the compound `O=C1c2ccccc2C(=O)c2cc(Cl)ccc21`, the viability change, negative = cytotoxic in experiment [1] was -1.8% [at 7.04 µM]; in experiment [6] it was -1.61% [at 8.47 µM]. Besides, the activity change, negative = cytotoxicity in [2] is 8.37% [at 8.52 µM]; in experiment [4] it was 2.51% [at 8.55 µM]; in experiment [5] it was 5.05% [at 7.04 µM]; in experiment [14], 5.98% [at 8.47 µM]. For the same compound, the activity, negative = cytotoxicity in [3] is 3.55% [at 8.53 µM]; in experiment [10], -11.1% [at 6.72 µM]. Besides, the activity, negative = inhibition in experiment [7] is 31.6% [at 8.44 µM]; in experiment [9] it was -4.44% [at 6.71 µM]; in [15] it was 23.3% [at 8.47 µM]. The activation in experiment [8] was 1.1% [at 8.08 µM]; in experiment [11], -3.38% [at 6.71 µM]. Moreover, the activity change, negative = inhibition in experiment [13] is 1.09% [at 8.47 µM].
Take `CC(=O)OC(C)=O`: the compound was classed as inactive in experiment [1], in experiment [5], in experiment [8], in experiment [10] and in [15]. Moreover, the Potency entry in experiment [2], in [3], in experiment [4], in experiment [6], in [16] and in experiment [7] was “inactive” throughout. Also, the Potency entry in experiment [14] is “inactive”.
For the compound `O=C(CN1CCNCC1)NC1CCCCC1`, the result in [1], in experiment [5], in experiment [9], in experiment [10], in experiment [13] and in experiment [15] was inactive. In addition, the Potency entry in experiment [2], in experiment [3], in experiment [4], in experiment [6], in experiment [16] and in experiment [11] was “inactive” throughout. Also, the Potency entry in experiment [12] and in experiment [14] was “inactive” each time.
Take `COS(=O)(=O)O`: the compound was called inactive in [1], in [5], in experiment [8], in experiment [10] and in [15]. The Potency entry in [2], in [3], in [4], in [6], in [16] and in experiment [7] was “inactive” each time. Besides, the Potency result in experiment [14] is “inactive”.
Regarding `CC1=NN(c2ccc(S(=O)(=O)O)cc2)C(=O)C1`, the outcome in [1], in experiment [5], in experiment [8], in [10] and in [15] was inactive. The Potency entry in experiment [2], in experiment [3], in [4], in experiment [6], in [16] and in experiment [7] was “inactive” throughout. In addition, in [14], the Potency result is “inactive”.
As to `OC[C@@H](O)C(O)[C@@H](O)CO` (some centres undefined), the call in experiment [1], in experiment [5], in experiment [8] and in experiment [15] was inactive. The Potency result in experiment [2], in [3], in [4], in experiment [6], in experiment [7] and in experiment [14] was “inactive” in each case.
With `CC1(C)CC(OC(=O)CCCCCCCCC(=O)OC2CC(C)(C)NC(C)(C)C2)CC(C)(C)N1`, the compound was classed as inactive in [1], in experiment [5], in experiment [8], in experiment [13] and in experiment [15]. For the same compound, the Potency result in [2], in experiment [3], in [4], in [6], in experiment [11] and in experiment [12] was “inactive” each time. Further, in experiment [14], the Potency result was “inactive”. Moreover, the Potency in experiment [16] is 2.96 µM (active); in experiment [7] it was 5.91 µM (active).
Take `Cn1c(=O)c2c(ncn2CCO)n(C)c1=O`: the result in experiment [1], in experiment [5], in experiment [8], in experiment [10] and in experiment [15] was inactive. The Potency entry in experiment [2], in [3], in [4], in experiment [6], in [16] and in experiment [7] was “inactive” each time. For the same compound, the Potency entry in experiment [14] is “inactive”.

Values taken from PubChem BioAssay (Tox21).
